# Laboratory results as given in PubChem BioAssay (NCI).
# The panel holds about 79,000 compounds, 15% with a hit somewhere; the sample as a whole holds those more often. Unmarked numbers belong to inactive results. Calls of active or inactive are those of the source. Cut-off read from the data, not from the text of the source: active = growth inhibition above about 70%; inactive = the rest.
# How the values were obtained:
# [1] = NCI Yeast Anticancer Drug Screen. Data for the rad52 strain (AID 147);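 note: 0% = growth of vehicle-treated control cultures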; settings: S. cerevisiae rad52 mutant growth inhibition, hits give high values
# Procedure, shortened: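 Yeast strain carrying a DNA damage repair alteration was exposed to test compounds. Growth inhibition was measured relative to vehicle-treated controls.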
# [2] = NCI Yeast Anticancer Drug Screen. Data for the wt1 strain (AID 149);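 note: 0% = growth of vehicle-treated wt1 cultures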; settings: S. cerevisiae wt1 strain (SPY 50644) growth inhibition, hits give high values
# Procedure, shortened: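 Readout: yeast growth inhibition, normalised to vehicle controls, in the wt1 strain exposed to test compounds.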
# [3] = NCI Yeast Anticancer Drug Screen. Data for the rad50EPP+ strain (AID 151);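 note: 0% = growth of vehicle-treated control cultures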; settings: S. cerevisiae rad50 mutant strain, hits give high values
# Procedure, shortened: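 Yeast strain carrying rad50 alteration (rad50EPP+) exposed to compounds; growth inhibition measured relative to vehicle-treated controls.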
# [4] = NCI Yeast Anticancer Drug Screen. Data for the mgt1 strain (AID 153); settings: S. cerevisiae mgt1 mutant growth inhibition, hits give high values
# Procedure, shortened: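 Yeast mgt1 strain (DNA repair/cell-cycle alteration panel) exposed to compounds; growth inhibition measured relative to vehicle-treated controls.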
# [5] = NCI Yeast Anticancer Drug Screen. Data for the rad50 strain (AID 155);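 note: 0% = growth of vehicle-only cultures of the same strain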; settings: S. cerevisiae rad50 strain growth inhibition, hits give high values
# Procedure, shortened: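 Compounds were tested on a yeast strain with an engineered DNA damage repair alteration; the reported value is growth inhibition normalised to vehicle treatment.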
# [6] = NCI Yeast Anticancer Drug Screen. Data for the mec2-1 strain (AID 157); settings: S. cerevisiae mec2-1 strain, hits give high values
# Procedure, shortened: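 mec2-1 yeast strain, carrying an alteration in DNA damage repair or cell cycle control, was exposed to compounds; growth inhibition was measured relative to vehicle-treated controls.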
# [7] = NCI Yeast Anticancer Drug Screen. Data for the rad14 strain (AID 159);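 note: 0% = growth of vehicle-treated control cultures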; settings: S. cerevisiae rad14 strain growth inhibition, hits give high values
# Procedure, shortened: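 Compound-treated yeast with a defined DNA-repair lesion; growth inhibition normalised to vehicle-treated cultures.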
# [8] = NCI Yeast Anticancer Drug Screen. Data for the sgs1 mgt1 strain (AID 161);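 note: 0% = growth of cultures given vehicle only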; settings: S. cerevisiae sgs1 mgt1 strain, hits give high values
# Procedure, shortened: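 Yeast cells carrying a defined DNA-repair defect were exposed to test compounds. Growth inhibition was measured relative to vehicle-treated controls.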
# [9] = NCI Yeast Anticancer Drug Screen. Data for the cln2 rad14 strain (AID 165);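 note: 0% = growth equal to vehicle treated cultures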; settings: S. cerevisiae cln2 rad14 strain, hits give high values
# Procedure, shortened: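 Yeast carrying cln2 and rad14 alterations (cell cycle control and DNA damage repair) were exposed to compounds. Growth inhibition was measured against vehicle-treated controls.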
# [10] = NCI Yeast Anticancer Drug Screen. Data for the bub3 strain (AID 167); settings: S. cerevisiae bub3 mutant strain, hits give high values
# Procedure, shortened: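 Growth of a checkpoint-deficient yeast mutant is measured after compound exposure. Values represent inhibition relative to vehicle.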
# [11] = NCI Yeast Anticancer Drug Screen. Data for the wt2 strain (AID 169);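 note: 0% = growth of vehicle-treated yeast cultures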; settings: S. cerevisiae wt2 strain growth inhibition, hits give high values
# Procedure, shortened: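 Yeast cells were exposed to test compounds, and growth inhibition was measured relative to vehicle-treated controls.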
# [12] = NCI Yeast Anticancer Drug Screen. Data for the mlh1 strain (AID 171);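 note: 0% = growth of vehicle-treated control cultures of the same strain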; settings: S. cerevisiae mlh1 strain growth inhibition, hits give high values
# Procedure, shortened: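 Yeast carrying a defined genetic alteration in DNA damage repair or cell cycle control were exposed to test compounds. Growth inhibition was measured relative to vehicle-treated controls.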
# [13] = NCI Yeast Anticancer Drug Screen. Data for the sgs1 strain (AID 173);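 note: 0% = growth of vehicle-only control cultures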; settings: S. cerevisiae sgs1 mutant, hits give high values
# Procedure, shortened: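 Yeast mutant strains carrying defined defects in DNA damage repair or cell cycle control were exposed to test compounds. Growth inhibition was scored against vehicle-treated controls.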
# [14] = NCI Yeast Anticancer Drug Screen. Data for the mlh1 rad18 strain (AID 175); settings: S. cerevisiae mlh1 rad18 strain growth inhibition, hits give high values
# Procedure, shortened: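 Growth inhibition of the yeast strain was measured after compound exposure and expressed relative to vehicle-treated controls. The strain carries defined defects in DNA damage repair.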
# [15] = NCI Yeast Anticancer Drug Screen. Data for the rad18 strain (AID 177); settings: S. cerevisiae rad18 mutant growth inhibition, hits give high values
# Procedure, shortened: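 Yeast carrying a defined DNA damage repair alteration were exposed to compounds. Growth inhibition was expressed relative to vehicle-treated controls.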
# [16] = at 5.0 µM (retest, dose inferred, filed as 0.5)
# [17] = at 50.0 µM (retest, dose inferred, filed as 5.0)
compound,measurement,setting,value
O=C(O)C(=Cc1ccc(-c2ccccc2)cc1)C(=O)O,growth inhibition,[1]; at 1.2 µM,6%
same,growth inhibition,[1]; at 3.7 µM,10%
same,growth inhibition,[1]; at 11.0 µM,24%
same,growth inhibition,[1]; at 33.0 µM,50%
same,growth inhibition,[1]; at 100.0 µM,87% (active)
same,growth inhibition,[2]; at 1.2 µM,2%
same,growth inhibition,[2]; at 3.7 µM,4%
same,growth inhibition,[2]; at 11.0 µM,16%
same,growth inhibition,[2]; at 33.0 µM,55%
same,growth inhibition,[2]; at 100.0 µM,88% (active)
same,growth inhibition,[3]; at 1.2 µM,-1%
same,growth inhibition,[3]; at 3.7 µM,-1%
same,growth inhibition,[3]; at 11.0 µM,-1%
same,growth inhibition,[3]; at 33.0 µM,6%
same,growth inhibition,[3]; at 100.0 µM,25%
same,growth inhibition,[4]; at 1.2 µM,2%
same,growth inhibition,[4]; at 3.7 µM,4%
same,growth inhibition,[4]; at 11.0 µM,22%
same,growth inhibition,[4]; at 33.0 µM,58%
same,growth inhibition,[4]; at 100.0 µM,90% (active)
same,growth inhibition,[5]; at 1.2 µM,0%
same,growth inhibition,[5]; at 3.7 µM,-5%
same,growth inhibition,[5]; [16],2%
same,growth inhibition,[5]; at 11.0 µM,11%
same,growth inhibition,[5]; at 33.0 µM,54%
same,growth inhibition,[5]; [17],23%
same,growth inhibition,[5]; at 50.0 µM,60.1%
same,growth inhibition,[5]; at 100.0 µM,88% (active)
same,growth inhibition,[6]; at 1.2 µM,4%
same,growth inhibition,[6]; at 3.7 µM,7%
same,growth inhibition,[6]; [16],-7%
same,growth inhibition,[6]; at 11.0 µM,30%
same,growth inhibition,[6]; at 33.0 µM,60%
same,growth inhibition,[6]; [17],63%
same,growth inhibition,[6]; at 50.0 µM,46.5%
same,growth inhibition,[6]; at 100.0 µM,92% (active)
same,growth inhibition,[7]; at 1.2 µM,5%
same,growth inhibition,[7]; at 3.7 µM,8%
same,growth inhibition,[7]; at 11.0 µM,17%
same,growth inhibition,[7]; at 33.0 µM,46%
same,growth inhibition,[7]; at 100.0 µM,90% (active)
same,growth inhibition,[8]; [16],4%
same,growth inhibition,[8]; [17],24%
same,growth inhibition,[8]; at 50.0 µM,31.5%
same,growth inhibition,[9]; [16],46%
same,growth inhibition,[9]; [17],27%
same,growth inhibition,[9]; at 50.0 µM,23.7%
same,growth inhibition,[10]; at 1.2 µM,1%
same,growth inhibition,[10]; at 3.7 µM,1%
same,growth inhibition,[10]; [16],-10%
same,growth inhibition,[10]; at 11.0 µM,24%
same,growth inhibition,[10]; at 33.0 µM,72% (active)
same,growth inhibition,[10]; [17],43%
same,growth inhibition,[10]; at 50.0 µM,71.8% (active)
same,growth inhibition,[10]; at 100.0 µM,93% (active)
same,growth inhibition,[11]; at 1.2 µM,0%
same,growth inhibition,[11]; at 3.7 µM,3%
same,growth inhibition,[11]; at 11.0 µM,17%
same,growth inhibition,[11]; at 33.0 µM,61%
same,growth inhibition,[11]; at 100.0 µM,89% (active)
same,growth inhibition,[12]; at 1.2 µM,3%
same,growth inhibition,[12]; at 3.7 µM,5%
same,growth inhibition,[12]; at 11.0 µM,23%
same,growth inhibition,[12]; at 33.0 µM,69%
same,growth inhibition,[12]; at 100.0 µM,94% (active)
same,growth inhibition,[13]; at 1.2 µM,3%
same,growth inhibition,[13]; at 3.7 µM,7%
same,growth inhibition,[13]; at 11.0 µM,26%
same,growth inhibition,[13]; at 33.0 µM,72% (active)
same,growth inhibition,[13]; at 100.0 µM,92% (active)
same,growth inhibition,[14]; [16],-2%
same,growth inhibition,[14]; [17],19%
same,growth inhibition,[14]; at 50.0 µM,70.9% (active)
same,growth inhibition,[15]; at 1.2 µM,3%
same,growth inhibition,[15]; at 3.7 µM,7%
same,growth inhibition,[15]; at 11.0 µM,20%
same,growth inhibition,[15]; at 33.0 µM,70% (active)
same,growth inhibition,[15]; at 100.0 µM,91% (active)
